Values joined by “and” are separate entries in the source; they are usually repeats but may differ in a detail not shown here. Equal entries are not always repeated. Records with an inconclusive call do not appear. Active and inactive are the calls of the source. Unless noted, calls come from the whole dose curve; as a rule, active = well fitted curve in the direction sought with a large enough effect; inconclusive = small, poorly fitted or top-dose-only effect, or another doubt; inactive = no such curve, though single readings can be large; an effect the other way counts as inactive or inconclusive.

Assay [1] in a line: qHTS Assay for Identifying Gametocytocidal Compounds (AID 743244).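 For max response: % is set by controls: 0 for no effect and ±100 for the full control effect; actives lower the fluorescent signal which means gametocytes are killed.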 Note: potency is the fitted concentration of half-maximal effect. The conditions noted are these: P. falciparum 3D7 stage III-V gametocytes, alamarBlue, 72 h; max response: stronger effect = lower value. The method, boiled down: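 Viability read-out was resazurin reduction (alamarBlue, 24 h) measured at Ex 525/Em 598 nm. Beforehand, late-stage (III-V) 3D7 P. falciparum gametocytes at 20,000 cells/well were incubated with compound 72 h at 37C under 5% CO2.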
Background: qHTS replaces the single test concentration by a dilution series.

Assay [2] in a line: qHTS profiling for inhibitors of Plasmodium falciparum (3D7) proliferation (AID 743322; call rule not given here;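 note: infected erythrocytes exposed to compound for 72 h before lysis; 100% = DMSO vehicle wells and 0% = 0.29 µM artemisinin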). The settings on record: P. falciparum 3D7 proliferation; at 28.7 µM (top of the series) unless noted. In short, it runs like this:
(§1)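 Parasite DNA was quantified by SYBR Green I fluorescence (ex 485, em 535 nm) after overnight lysis in saponin/Triton buffer at room temperature. Cultures at 0.3% parasitemia and 2.5% hematocrit were first exposed to compound for 72 h at 37 C; signals were normalised to artemisinin (0.29 uM) and vehicle wells.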

Assay [3] is described as follows: qHTS profiling for inhibitors of Plasmodium falciparum (DD2) proliferation (AID 743323; call rule not given here). The conditions noted are these: lower = more inhibition; at 28.7 µM (top of the series) unless noted. The method, boiled down:
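P. falciparum Dd2-infected erythrocytes (0.3% parasitemia, 2.5% hematocrit) exposed 72 h at 37 C, 5% CO2. Lysis with SYBR Green, overnight at room temperature, fluorescence 485/535 nm; normalized to 0.29 uM artemisinin and DMSO.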

The nature of assay [4]: qHTS profiling for inhibitors of Plasmodium falciparum (HB3) proliferation (AID 743324).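 Note: 100% = DMSO vehicle wells and 0% = artemisinin-treated control wells.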 The settings on record: Plasmodium falciparum HB3 blood-stage proliferation; at 28.7 µM (top of the series) unless noted. The method, boiled down: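 SYBR Green fluorescence (485 ex/535 em) of lysed cultures, incubated overnight at room temperature in the dark, quantifies parasite DNA. Infected erythrocytes at 0.3% parasitemia and 2.5% hematocrit were exposed 72 h; values normalized to DMSO and 0.29 uM artemisinin controls.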

Assay [5] in a line: qHTS profiling of the MIPE4 collection as inhibitors of Plasmodium falciparum (3D7) proliferation (AID 743344; call rule not given here;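 note: scaled between DMSO vehicle wells and 0.29 µM artemisinin as full inhibition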). The conditions noted are these: P. falciparum 3D7 in erythrocytes, SYBR Green DNA fluorescence, 72 h; at 28.5 µM (top of the series). In short, it runs like this: as §1
Assay [6] is described as follows: qHTS profiling of the MIPE4 collection as inhibitors of Plasmodium falciparum (DD2) proliferation (AID 743345; call rule not given here). The settings on record: P. falciparum Dd2 in erythrocytes, SYBR Green DNA, 72 h; at 28.5 µM (top of the series). The method, boiled down:
as §1

A short description of assay [7]: qHTS profiling of the MIPE4 collection as inhibitors of Plasmodium falciparum (DD2) proliferation (Rep 2) (AID 743346; call rule not given here). The conditions noted are these: P. falciparum Dd2 in erythrocytes, SYBR Green DNA, 72 h; at 28.5 µM (top of the series). In short, it runs like this:
as §1

Assay [8] can be described thus: qHTS profiling of the MIPE4 collection as inhibitors of Plasmodium falciparum (HB3) proliferation (AID 743347; call rule not given here;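 note: plate controls were DMSO vehicle wells for no effect and artemisinin wells for full effect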). The conditions noted are these: P. falciparum HB3 in erythrocytes, SYBR Green DNA, 72 h; at 28.5 µM (top of the series). In short, it runs like this:
as §1

Assay [9] in a line: qHTS assay for cell viability of HEK293 cells (AID 743288). For max response: % is set by controls: 0 for no effect and ±100 for the full control effect. Note: nearly all actives have a fitted effect of over 50% in size. Note: potency is the fitted concentration of half-maximal effect. The conditions noted are these: ATP luminescence (CellTiter-Glo), 18 h; max response: stronger effect = lower value. In short, it runs like this:
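Quantitative high-throughput screen: compounds were pinned onto parental HEK293 cells (2,000 per well) after a minimum 5 h settling at 37 C, incubated 18 h at 37 C, and intracellular ATP measured by luciferase luminescence.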

Assay [10] is described as follows: qHTS assay for cell viability of the p53RE-bla HCT-116 cell line (AID 743292). Note: nearly all actives have a fitted effect of over 55% in size. Note: potency is the fitted concentration of half-maximal effect. In short, it runs like this: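 Readout: CellTiter-Glo luminescence after 30 min RT. Treatment: compounds in DMSO, 16 h, 37 C. Cells: CellSensor p53RE-bla HCT-116, 4,000/well, preincubated 5 h.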

With `C=CC(C)=C[C@@]1(C)SC(=O)C(C)=C1O`, the max response in assay [1] was 15.5% (inactive). In addition, in assay [2], the remaining parasite growth % (stronger effect = lower value) worked out at 98%. The molecule also registered an activity, percent of control in assay [3] of 98.3%. The same molecule displayed a remaining proliferation (% of control), lower = more inhibition in assay [4] of 92.5%. For the same molecule, in assay [5], the parasite growth, % of DMSO control came out at 98.9%. Besides, the parasite growth remaining, % of DMSO control (lower = more inhibition) in assay [6] is 108%. Besides, the parasite growth, % of control (lower = inhibition) in assay [7] was found to be 151%. In [8], this molecule gave a growth, % of control of 77.3%.

For `O=C(Nc1cccc(C(=O)Nc2ccc(S(=O)(=O)O)c3cc(S(=O)(=O)O)cc(S(=O)(=O)O)c23)c1)Nc1cccc(C(=O)Nc2ccc(S(=O)(=O)O)c3cc(S(=O)(=O)O)cc(S(=O)(=O)O)c23)c1`, in assay [1], the max response is -0.217% (inactive). This molecule also came in with a parasite growth, % of DMSO control in assay [5] of 84.7%. For the same molecule, the parasite growth remaining, % of DMSO control (lower = more inhibition) in assay [6] was 91.3%. The parasite growth, % of control (lower = inhibition) in assay [7] amounted to 111%. In [8], this molecule gave a growth, % of control of 83.4%.

Take `Nc1ccc(O)c(C(=O)O)c1`: the max response in assay [1] was 11.4% (inactive); in assay [9] it was -0.669% (inactive) and -7.83% (inactive). For the same molecule, the Potency result in assay [10] was “inactive”.

Regarding `CN1CCC[C@H]1c1cccnc1`, the max response in [9] was -10.2% (inactive) and -14.6% (inactive). Moreover, the Potency result in assay [10] was “inactive”.

On to `COc1cc(CNC(=O)CCCC/C=C/C(C)C)ccc1O`, for which the max response in assay [1] is 10.1% (inactive); in assay [9] it was -3.17% (inactive) and -17.3% (inactive). Further, the Potency result in assay [10] was “inactive”.

`O=C(O)[C@H](O)[C@@H](O)[C@H](O)[C@H](O)CO`: the max response in assay [1] is -9.36% (inactive) and 0.225% (inactive); in [9], -14.1% (inactive). The Potency result in [10] is “inactive”.

As for `CN(C)c1ccc(N=NS(=O)(=O)O)cc1`, the max response in assay [9] was -6.45% (inactive) and -13.1% (inactive). Besides, the Potency entry in [10] was “inactive”.

Regarding `Nc1ccc([N+](=O)[O-])cc1O`, the max response in [1] was -2.68% (inactive); in [9] it was 3.96% (inactive) and 2.89% (inactive). Further, the Potency result in assay [10] is “inactive”.

Take `CN(C)CCC(c1ccc(Cl)cc1)c1ccccn1` (stereo unspecified): the max response in assay [9] was -8.98% (inactive). In assay [10], the Potency entry was “inactive”. This molecule also displayed a parasite growth, % of DMSO control in assay [5] of 105%. The parasite growth remaining, % of DMSO control (lower = more inhibition) in assay [6] worked out at 70.9%. For the same molecule, the parasite growth, % of control (lower = inhibition) in assay [7] turned out to be 38.1%. The same molecule displayed a growth, % of control in [8] of 78.9%.

With `CN(C)c1ccc(C(=C2C=CC(=[N+](C)C)C=C2)c2ccccc2)cc1`, the results for the Potency in assay [9] and in assay [10] were 3.55 µM (active) and 3.98 µM (active), respectively.

`COC(=O)C1=C(C)NC(C)=C(C(=O)OCC(C)C)C1c1ccccc1[N+](=O)[O-]` (stereo unspecified): the max response in assay [1] was 0.875% (inactive). The parasite growth, % of DMSO control in [5] came out at 5.69%. Besides, the parasite growth remaining, % of DMSO control (lower = more inhibition) in [6] was 15%. In addition, the parasite growth, % of control (lower = inhibition) in assay [7] came to 8.98%. In assay [8], the growth, % of control worked out at 9.44%.

As to `O=c1cc(-c2ccccc2)oc2ccccc12`, the max response was 7.39% (inactive) in assay [1]; -12.4% (inactive) and -11.5% (inactive) in [9]. For the same molecule, the Potency result in assay [10] is “inactive”.

In the case of `S=c1[nH]c2ccccc2s1`, the max response in [9] is 3.04% (inactive) and -5.55% (inactive). Also, the Potency result in assay [10] was “inactive”.

`O=C(O)c1cc(O)c(O)c(O)c1`: the max response in [9] was -7.89% (inactive). In addition, in assay [10], the Potency entry was “inactive”.

Regarding `c1cnc2c(c1)ccc1cccnc12`, in [1], the Potency was 1.87 µM (active). In assay [10], the Potency entry is “inactive”.

For the molecule `NCCO`, the max response in assay [1] was 6.49% (inactive). For the same molecule, the Potency entry in assay [10] is “inactive”.

In the case of `Oc1ccccc1O`, in [10], the Potency entry was “inactive”.

With `Nc1nc2ccc([N+](=O)[O-])cc2s1`, the max response is 8.79% (inactive) in [1] and 6.78% (inactive) in [9]. Moreover, the Potency result in assay [10] was “inactive”.

As for `CN1[C@@H]2CC[C@H]1CC(OC(=O)C(CO)c1ccccc1)C2` (stereo partly specified), in [9], the max response is -4.41% (inactive). Also, the Potency result in assay [10] is “inactive”.

As to `O=C(O)/C=C\C(=O)O`, the max response in assay [9] was 5.88% (inactive). In addition, the Potency entry in assay [10] is “inactive”.

`C=CCc1cccc(/C=N/NC(=O)CN2CCN(Cc3ccccc3)CC2)c1O` came in with a remaining parasite growth % (stronger effect = lower value) in assay [2] of 16.2%. This molecule also had an activity, percent of control in [3] of 11.8%. This molecule registered a remaining proliferation (% of control), lower = more inhibition in [4] of 9.08%.

For the molecule `COc1cc(NC(C)CCCN)c2ncccc2c1` (stereo unspecified), the Potency in [1] was 2.15 µM (active). The remaining parasite growth % (stronger effect = lower value) in [2] was determined as 4.3% [at 9.63 µM]. Besides, the activity, percent of control in [3] turned out to be 2.77% [at 9.63 µM]. In assay [4], this molecule came in with a remaining proliferation (% of control), lower = more inhibition of 6.48% [at 9.63 µM]. For the same molecule, the parasite growth, % of DMSO control in assay [5] was determined as 7.16%. In addition, the parasite growth remaining, % of DMSO control (lower = more inhibition) in assay [6] is 8.84%. The parasite growth, % of control (lower = inhibition) in assay [7] was found to be 15.5%. In assay [8], this molecule returned a growth, % of control of 8.75%.

For `CC(C)NCC(O)COc1cccc2ccccc12` (stereo unspecified), the max response in [9] was 1.78% (inactive) and -12.1% (inactive). Moreover, the Potency result in assay [10] was “inactive”.

For `C[N+](C)(CCCCCC[N+](C)(C)CCCN1C(=O)c2cccc3cccc(c23)C1=O)CCCN1C(=O)c2cccc3cccc(c23)C1=O`, the max response in assay [1] was -6.11% (inactive). This molecule returned a parasite growth, % of DMSO control in assay [5] of 5.01%. The parasite growth remaining, % of DMSO control (lower = more inhibition) in [6] was 5.17%. In addition, the parasite growth, % of control (lower = inhibition) in [7] turned out to be 6.76%. Further, the growth, % of control in assay [8] was determined as 4.26%.

As to `O=C(O)c1ccccc1Nc1cccc(C(F)(F)F)c1`, the max response in [9] is -8.76% (inactive). For the same molecule, in assay [10], the Potency result was “inactive”.

For the origin of these results see PubChem BioAssay (NCATS).
